# Values joined by “and” are separate entries in the source; they are usually repeats but may differ in a detail not shown here. Equal entries are not always repeated. Inconclusive results are not listed. A number with no mark means an inactive call. Active and inactive are the calls of the source. The call rests on the fitted dose curve; in most records, active means well fitted curve in the direction sought with a large enough effect; inconclusive means small, poorly fitted or top-dose-only effect, or another doubt; inactive means no such curve, though single readings can be large; an effect the other way counts as inactive or inconclusive.
# What was measured:
# [1] = molecular target: Cellular tumor antigen p53 (Homo sapiens) (UniProt P04637); assay: Primary qHTS for small molecule compounds that upregulate eGFP-tagged delta133p53alpha (in N-terminal) cells. (AID 2060322); settings: NCI-H358 eGFP-delta133p53alpha fluorescence, 24 h; activation: active compounds read high; further: nearly all actives have a fitted effect of over 75% in size; further: potency means the concentration at half of the fitted maximal effect;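 on activation: cells pre-induced with doxycycline then dosed without doxycycline; series mostly up to about 56 µM; 0% = DMSO vehicle and 100% = reference activator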
# Chain of Cellular tumor antigen p53 (Homo sapiens) (P04637 whole entry, looked up): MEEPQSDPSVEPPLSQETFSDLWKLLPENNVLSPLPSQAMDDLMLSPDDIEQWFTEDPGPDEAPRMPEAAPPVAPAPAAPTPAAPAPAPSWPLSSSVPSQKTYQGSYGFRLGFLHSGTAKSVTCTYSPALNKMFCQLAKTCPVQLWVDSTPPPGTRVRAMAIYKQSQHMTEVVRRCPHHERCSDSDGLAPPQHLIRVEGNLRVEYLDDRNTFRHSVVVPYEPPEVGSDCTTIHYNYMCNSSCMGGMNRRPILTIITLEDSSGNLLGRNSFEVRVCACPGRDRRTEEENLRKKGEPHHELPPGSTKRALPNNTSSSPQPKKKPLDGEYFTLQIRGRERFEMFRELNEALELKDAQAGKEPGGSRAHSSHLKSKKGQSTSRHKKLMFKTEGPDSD
# How it was run: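 NCI-H358 cells pre-induced 24 h with 10 ng/ml doxycycline for eGFP-delta133p53alpha, plated dox-free and exposed 24 h at 37C to titrated compounds. Fixed, Hoechst-stained; gated GFP peak intensity by laser scanning cytometry, normalized to DMSO (0%) and 57.5 uM 5-azacytidine (100%).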
# [2] = molecular target: Aldehyde dehydrogenase, mitochondrial (Homo sapiens) (UniProt P05091); assay: qHTS for Inhibitors of the Aldehyde Dehydrogenase Family (ALDH2) Primary screen (AID 2061308);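 further: plate controls were vehicle for no effect and reference inhibitor for full effect; nearly all actives have a fitted effect of over 55% in size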
# [3] = molecular target: Retinaldehyde dehydrogenase 3 (Homo sapiens) (UniProt P47895); assay: qHTS for Inhibitors of the Aldehyde Dehydrogenase Family (ALDH1A3) Primary screen (AID 2061315);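 further: plate controls were DMSO vehicle for no effect and reference inhibitor for full effect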
# [4] = BET inhibitor-based combinations targeting novel dependencies in MECOM-rearranged (r) AML: OCI-AML3 cell line (AID 2202232); settings: Potency: OCI-AML3 viability; further: nearly all actives have a fitted effect of over 35% in size; further: potency means the concentration at half of the fitted maximal effect
# How it was run: (§1)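 Luminescent ATP readout (CellTiter-Glo) after 48 hr drug exposure gives viability. Curves span 11 concentrations and are normalized to DMSO and empty wells. Activity is reported as area under the curve and its Z-transform within each cell line.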
# [5] = BET inhibitor-based combinations targeting novel dependencies in MECOM-rearranged (r) AML: MV-4-11 cell line (AID 2202233); further: nearly all actives have a fitted effect of over 45% in size; further: potency means the concentration at half of the fitted maximal effect
# How it was run: (§2)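 Luminescent ATP readout (CellTiter-Glo, 15 min at room temperature) after 48 hr drug exposure gave viability. Dose-response curves, normalized to DMSO and empty-well controls, were summarized as area under the curve and its mean-centred Z-score.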
# [6] = BET inhibitor-based combinations targeting novel dependencies in MECOM-rearranged (r) AML: UCSD-AML1 cell line (AID 2202235); further: nearly all actives have a fitted effect of over 40% in size; further: potency means the concentration at half of the fitted maximal effect
# How it was run: as §2
# [7] = BET inhibitor-based combinations targeting novel dependencies in MECOM-rearranged (r) AML: AML-191 cell line (AID 2202236; further: nearly all actives have a fitted effect of over 35% in size; further: potency means the concentration at half of the fitted maximal effect)
# How it was run: as §1
# [8] = BET inhibitor-based combinations targeting novel dependencies in MECOM-rearranged (r) AML: AML-194 cell line (AID 2202237; further: nearly all actives have a fitted effect of over 40% in size; further: potency means the concentration at half of the fitted maximal effect)
# How it was run: as §1
# [9] = BET inhibitor-based combinations targeting novel dependencies in MECOM-rearranged (r) AML: HNT-34 cell line (AID 2202234); further: nearly all actives have a fitted effect of over 35% in size; further: potency means the concentration at half of the fitted maximal effect
# How it was run: as §2
SMILES,activation [1],Potency [2],Potency [3],Potency [4],Potency [5],Potency [6],Potency [7],Potency [8],Potency [1],Potency [9],"activity change, negative = inhibition [2]","activity change, negative = inhibition [3]"
CC(C)(C)c1cc(NC(=O)Nc2ccc(-c3cn4c(n3)sc3cc(OCCN5CCOCC5)ccc34)cc2)no1,10.5% and 25%,inactive,inactive,4.68 µM (active),0.003 µM (active),inactive,4.68 µM (active),14.8 µM (active),,,,
Cc1nc(N)ncc1-c1nc(N2CCOCC2)c2sc(C(C)(C)O)cc2n1,9.3%,inactive,inactive,0.105 µM (active),4.17 µM (active),1.32 µM (active),,,,,,
CN(NC(=O)CC(=O)NN(C)C(=S)c1ccccc1)C(=S)c1ccccc1,,inactive,inactive,0.0525 µM (active),,0.059 µM (active),0.0372 µM (active),0.0417 µM (active),0.861 µM (active),0.0148 µM (active),,
CCCS(=O)(=O)Nc1ccc(F)c(C(=O)c2c[nH]c3ncc(Cl)cc23)c1F,27.8% and 12.5%,inactive,inactive,inactive,,inactive,,,,11.8 µM (active),,
CCN(CCCOc1ccc2c(Nc3cc(CC(=O)Nc4cccc(F)c4)[nH]n3)ncnc2c1)CCOP(=O)(O)O,15.2%,inactive,inactive,0.468 µM (active),,inactive,,0.662 µM (active),,,,
CN(C)CC(=O)N1CCC(c2ccc(NC(=O)c3ncc(C#N)[nH]3)c(C3=CCCCC3)c2)CC1,-0.715%,inactive,inactive,,0.148 µM (active),5.25 µM (active),,,,10.5 µM (active),,
CCS(=O)(=O)c1cccc(-c2cc(C(=O)NC3CCN(C)CC3)c(C)c3[nH]c4ncc(C)cc4c23)c1,,inactive,inactive,1.48 µM (active),,,3.72 µM (active),2.63 µM (active),12.2 µM (active) and 5.88 µM (active),0.235 µM (active),,
CNC(=O)c1cc(Oc2ccc(NC(=O)Nc3ccc(Cl)c(C(F)(F)F)c3)c(F)c2)ccn1,8.41%,inactive,inactive,2.63 µM (active),0.59 µM (active),,9.34 µM (active),,,10.5 µM (active),,
CN1CCN(C(=O)c2ccc3cc(CCNc4ncnc5ccc(C#N)cc45)ccc3c2)CC1,-12.3%,inactive,inactive,,7.42 µM (active),,,,,,,
COc1cc2nccc(Oc3ccc(NC(=O)Nc4cc(C)on4)c(Cl)c3)c2cc1OC,,inactive,inactive,,1.05 µM (active),16.6 µM (active),7.42 µM (active),,30.6 µM (active) and 21.3 µM (active),0.209 µM (active),,
CCOC(=O)[C@H]1O[C@@H]1C(=O)N[C@@H](CC(C)C)C(=O)NCCC(C)C,4.33%,inactive,inactive,18.6 µM (active),,inactive,inactive,inactive,,inactive,,
Cc1cnc(CNC(=O)c2c(=O)c3ccc(N4CCCN(C)CC4)nc3n3c2sc2ccccc23)cn1,18.9% and -1.79%,,,,1.08 µM (active),,,,,,8.69% [at 11.2 µM],2.3% [at 11.2 µM]
O=C(NC[C@H](O)CN1CCc2ccccc2C1)c1ccnc(NC2CCC2)c1,4.33%,inactive,inactive,0.0042 µM (active),,inactive,inactive,,,inactive,,
Cc1cccc(Nc2nc(-c3ccncc3)cs2)c1,11.1% and -1.43%,inactive,inactive,inactive,,inactive,,inactive,,,,
N#Cc1ccnc(N2C(=O)CC[C@H]2C(=O)N(c2cncc(F)c2)[C@H](C(=O)NC2CC(F)(F)C2)c2ccccc2Cl)c1,-19.7% and -8.38%,inactive,inactive,inactive,inactive,,,inactive,,inactive,,
C[C@@H](NCCCc1cccc(C(F)(F)F)c1)c1cccc2ccccc12,1.97%,inactive,inactive,16.6 µM (active),,,23.5 µM (active),26.3 µM (active),,26.3 µM (active),,
COc1ccc(-c2c(C)nn3c(NCCN4CCOCC4)cc(C)nc23)cc1OC,7%,inactive,inactive,inactive,,inactive,,,,20.9 µM (active),,
CCc1nc(C(N)=O)c(Nc2ccc(N3CCC(N4CCN(C)CC4)CC3)c(OC)c2)nc1NC1CCOCC1,-44.7%,inactive,inactive,5.9 µM (active),0.059 µM (active),,2.63 µM (active),3.32 µM (active),,1.48 µM (active),,
CC1(C)CN(C(=O)c2ccc(-c3cccc4nc(NC(=O)C5CC5)nn34)cc2)C1,5%,inactive,inactive,inactive,,,,inactive,,18.6 µM (active),,
COc1nccc(-c2c(-c3ccc(F)cc3)ncn2C2CCNCC2)n1,2.68%,inactive,inactive,inactive,20.9 µM (active),16.6 µM (active),20.9 µM (active),,,,,

SMILES,activation [1],Potency [2],Potency [3],Potency [4],Potency [5],Potency [6],Potency [7],Potency [8],Potency [1],Potency [9],"activity change, negative = inhibition [2]","activity change, negative = inhibition [3]"
CC(Nc1ncnc2nc[nH]c12)c1cc2cccc(Cl)c2c(=O)n1-c1ccccc1 (stereo unspecified),27.7%,inactive,inactive,,5.9 µM (active),,,,,,,
Cc1ccc(-c2ccc3c(ccc4sc5c(c43)NC[C@@H](C)NC5=O)n2)cn1,8.04%,inactive,inactive,18.6 µM (active),20.9 µM (active),,26.3 µM (active),26.3 µM (active),,26.3 µM (active),,
CCN1CCC(n2cc(CNc3cc(Cl)c4ncc(C#N)c(Nc5ccc(F)c(Cl)c5)c4c3)nn2)CC1,,inactive,inactive,16.6 µM (active),,inactive,,,16.9 µM (active),,,
CC(C)(O)CC(=O)NCCn1ccc2ncnc(Nc3ccc(Oc4cccc(C(F)(F)F)c4)c(Cl)c3)c21,,inactive,inactive,16.6 µM (active),,14.8 µM (active),16.6 µM (active),,24.3 µM (active),14.8 µM (active),,
O=C(O)c1ccc(O)c2ncc(N3CCOCC3)cc12,22.8%,inactive,inactive,inactive,,,,inactive,,,,
CC(C)(C)Cn1c(N)nc2ccc(-c3[nH]c(C(C)(C)C)nc3-c3ccc(F)cc3)nc21,-1.62%,inactive,inactive,,18.6 µM (active),inactive,,,,23.5 µM (active),,
CC[C@@](C)(Nc1ccnc(-c2c[nH]c3ncccc23)n1)C(=O)NCC(F)(F)F,18.8%,inactive,inactive,,14.8 µM (active),6.61 µM (active),,,,14.8 µM (active),,
Cc1csc(-c2nnc(Nc3ccc(Oc4ncccc4-c4ccnc(N)n4)cc3)c3ccccc23)c1,19.6%,inactive,inactive,1.86 µM (active),,0.296 µM (active),,,,,,
O=c1[nH]c([C@@H]2CCCN2)nc2c1oc1ccc(Cl)cc12,-1%,inactive,inactive,,13.2 µM (active),,,,,,,
C[C@@H]1CCN(C(=O)N2CCCC2)C[C@@H]1N(C)c1ncnc2[nH]ccc12,-10.7%,inactive,inactive,inactive,,0.934 µM (active),,,,16.6 µM (active),,
CCCCCN(CCC12CC3CC(CC(C3)C1)C2)C(=O)NCCCc1ccncc1,,inactive,inactive,18.6 µM (active),13.2 µM (active),14.8 µM (active),,18.6 µM (active),23.9 µM (active),16.6 µM (active),,
NC(=O)c1c(OCc2c(F)cc(Br)cc2F)nsc1NC(=O)NCCCCN1CCCC1,9.77%,inactive,inactive,20.9 µM (active),20.9 µM (active),,26.3 µM (active),26.3 µM (active),,23.5 µM (active),,
Cc1cc(SCc2sc(-c3ccc(C(F)(F)F)cc3)nc2C)ccc1OCC(=O)O,-4.33%,inactive,inactive,,inactive,inactive,inactive,inactive,,inactive,,
Nc1nc(OCc2cc(Br)cs2)c2[nH]cnc2n1,-5%,inactive,inactive,9.34 µM (active),,,,inactive,,,,
COc1cc(Nc2ncc3c(n2)-c2ccc(Cl)cc2C(c2c(F)cccc2OC)=NC3)ccc1C(=O)O,85.9%,inactive,inactive,,0.0833 µM (active),,,,,,,
COc1nccc(-c2c(-c3ccc(F)cc3)ncn2C2CCC(O)CC2)n1 (stereo unspecified),22% and -24.1%,inactive,inactive,18.6 µM (active),,,18.6 µM (active),inactive,,,,
COc1cc2ncnc(-n3nc(-c4ccccn4)nc3N)c2cc1OC,13.4%,inactive,inactive,,1.48 µM (active),4.68 µM (active),4.17 µM (active),6.61 µM (active),,2.35 µM (active),,
CC(C)[C@@H](CS(=O)(=O)C(C)C)N1C(=O)[C@@](C)(CC(=O)O)C[C@H](c2cccc(Cl)c2)[C@H]1c1ccc(Cl)cc1,0.955% and -3.88%,inactive,inactive,2.35 µM (active),1.86 µM (active),1.86 µM (active),,2.35 µM (active),,1.66 µM (active),,
Cc1cc2c(cc1C1(c3ccc(C(=O)O)cn3)CC1)C(C)(C)CCC2(C)C,-11.7% and 0.333%,inactive,inactive,,0.0209 µM (active),inactive,inactive,inactive,,inactive,,
COc1cc(F)c(F)c(Nc2ccc(I)cc2F)c1NS(=O)(=O)C1(C[C@H](O)CO)CC1,4.11%,inactive,inactive,0.166 µM (active),,0.662 µM (active),,,,1.32 µM (active),,
